# The source holds several records for some structures; these can differ, active in one and inactive in another. The source made the active and inactive calls. The calls were made as follows: active = hit-call score of the fitted dose curve at least 0.9, where 1 is the maximum; inactive = score below 0.9.
# Read-out: Monocyte Chemoattractant Protein-1 (MCP1), CCL2 (gene 6347)
# Assay: BSK_CASM3C_MCP1: BioMAP Diversity Plus: CASM3C Assay for Monocyte Chemoattractant Protein-1 (MCP1) Biomarker Activity (AID 2283046);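 also: MCP-1 level quantified by ELISA 24 h after dosing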
# Conditions: primary human coronary artery smooth muscle cells; actives raise or lower the signal
SMILES,outcome,AC50
C=C(C)C(N)=O,inactive,
c1ccc2c(c1)-c1ccc3ccc4cccc5cc-2c1c3c45,inactive,
O=C(O)C(F)(F)C(F)(F)C(F)(F)C(F)(F)C(F)(F)C(F)(F)C(F)(F)C(F)F,inactive,
C[C@]12CC[C@@H]3c4ccc(O)cc4CC[C@H]3[C@@H]1CC[C@@H]2O,inactive,
CCCCCCCCCC(=O)OCC,,31.9 µM (active)
Nc1ccc(N)c([N+](=O)[O-])c1,,7.95 µM (active)
CCCCN(CCO)CCO,inactive,
CC(=O)OC(C)(C)C1CC=C(C)CC1 (stereo not drawn),,32.6 µM (active)
CC1=CC(C)C(C=O)C(C)C1 (stereo not drawn) (tested in a mixture with another compound),inactive,
CCC(=O)OCC=Cc1ccccc1,inactive,
CC=CC(=O)C1=C(C)C=CCC1(C)C,inactive,
CC(=O)CCC=C(C)CCC=C(C)C,inactive,
CCCCCCCC1CCCC1=O (stereo not drawn),,34.3 µM (active)
O=S1(=O)CC(Cl)(Cl)C(Cl)(Cl)C1,,1.11 µM (active)
CCCCCCCCCCCCS,,3.97 µM (active)
CC(=O)OCC=C(C)CCC=C(C)CCC=C(C)C,inactive,
OCC(F)(OC(F)(F)C(F)(OC(F)(F)C(F)(F)C(F)(F)F)C(F)(F)F)C(F)(F)F (stereo not drawn),inactive,
CC1(C)[C@H](C=C(Cl)Cl)[C@H]1C(=O)OCc1cccc(Oc2ccccc2)c1,inactive,
CCOC(=O)C=Cc1ccccc1,inactive,
O=C(O)C(F)(F)OC(F)(F)C(F)(F)OC(F)(F)C(F)(F)C(F)(F)C(F)(F)F,inactive,48 µM (active)
CC(C)(C)c1cccc(O)c1,inactive,
CC(C)Cc1ccc(C(C)C(=O)O)cc1 (stereo not drawn),inactive,
